The structures appear in SMILES notation. This is part of a sample that, as a whole, favours compounds with a hit. Of some 83,000 tested, about 20% had one in any assay.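 Growth was measured after 48 h exposure to one concentration of compound in 96-well plates. Values under 10 count as active.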 A number with no mark means an inactive call. Calls of active or inactive are those of the source.

Among the test systems are NCI-H23 lung; NCI-H226 lung; NCI-H322M lung; HOP-62 NSCLC; NCI-H460 lung; HOP-92 NSCLC; NCI-H522 lung; A549/ATCC NSCLC; 786-0 renal; COLO 205 colon.
Test in all cases: NCI-60 one-dose screen, 48 h (100 = growth as untreated, 0 = no growth, -100 = all killed)
Conditions in all cases: 10 µM

In the case of `CCOC(=O)Nc1ccc2c(c1)C(=O)N(CC)c1ccccc1O2`, the growth was 30.1% with NCI-H23 lung; 14.5% with NCI-H226 lung; 50% in the test with NCI-H322M lung; 24.8% with HOP-62 NSCLC; 9.56% (active) with NCI-H460 lung; 33.7% with HOP-92 NSCLC. In addition, the growth in the test with NCI-H522 lung is -39% (active); with A549/ATCC NSCLC it was 19.4%; in the test on 786-0 renal, 31.1%; in the test with COLO 205 colon, -29.8% (active).

`O=C(NC1CCN(Cc2ccccc2)CC1)c1cc(-c2ccncc2)nc2ccc(Cl)cc12`: the growth in the test on NCI-H23 lung is 38.3%; in the test with NCI-H226 lung it was 26.9%; in the test with NCI-H322M lung, 32.5%; with HOP-62 NSCLC, 45.6%; in the test with NCI-H460 lung it was 6.31% (active); in the test on HOP-92 NSCLC it was 27.7%. Also, the growth in the test with NCI-H522 lung was 28.6%; in the test with A549/ATCC NSCLC, 6.48% (active); in the test on 786-0 renal it was 31.1%; with COLO 205 colon, 18.5%.

Regarding `O=C(Nc1cccc(F)c1)Nc1cccc(Cl)c1`, the growth with NCI-H23 lung is 89.8%; with NCI-H226 lung, 102%; with NCI-H322M lung, 94.8%; in the test with HOP-62 NSCLC, 99.6%; in the test on NCI-H460 lung, 56%; in the test on HOP-92 NSCLC, 76.7%. In addition, the growth in the test on NCI-H522 lung was 90.5%; in the test with A549/ATCC NSCLC, 74.7%; in the test with 786-0 renal, 94.2%; in the test with COLO 205 colon, 93.6%.

Consider `CC(=O)n1nc(C(=O)OC(C)(C)C)c2cc(F)c(F)cc21`, for which the growth in the test with NCI-H23 lung was 101%; with NCI-H226 lung, 105%; with NCI-H322M lung it was 102%; in the test on HOP-62 NSCLC, 99%; with NCI-H460 lung, 102%; with HOP-92 NSCLC, 83%. The growth in the test with NCI-H522 lung was 83.2%; in the test on A549/ATCC NSCLC, 95.9%; in the test on 786-0 renal, 97.5%; in the test on COLO 205 colon, 103%.

In the case of `COc1cc(Cn2c(-c3ccccc3)c(Cl)c3c2-c2oncc2CC3)cc(OC)c1`, the growth is 72.2% with NCI-H23 lung; 109% with NCI-H226 lung; 68.5% in the test on NCI-H322M lung; 102% with HOP-62 NSCLC; 46.3% in the test with NCI-H460 lung; 51.7% in the test with HOP-92 NSCLC. Besides, the growth is 9.45% (active) in the test on NCI-H522 lung, 53.5% in the test on A549/ATCC NSCLC, 74.7% in the test with 786-0 renal and 113% in the test on COLO 205 colon.

`Cc1ccc(S(=O)(=O)Oc2ccccc2-c2ccccc2)cc1`: the growth in the test on NCI-H23 lung was 47.2%; with NCI-H226 lung it was 53.5%; in the test with NCI-H322M lung, 47.9%; in the test on HOP-62 NSCLC, 42%; in the test on NCI-H460 lung it was 9.27% (active); with HOP-92 NSCLC it was 33%. The growth in the test on NCI-H522 lung is 15%; in the test with A549/ATCC NSCLC, 42.4%; in the test on 786-0 renal, 38.4%; with COLO 205 colon it was 8.93% (active).

As for `COc1cccc(C(=O)NNc2nc(N3CCOCC3)nc(N3CCN(C(c4ccccc4)c4ccccc4)CC3)n2)c1`, the growth with NCI-H23 lung was 84.2%; in the test on NCI-H226 lung, 83.6%; in the test with NCI-H322M lung it was 82.8%; with HOP-62 NSCLC it was 82.2%; with NCI-H460 lung, 87.8%; in the test on HOP-92 NSCLC it was 70.3%. Moreover, the growth was 86.6% in the test on NCI-H522 lung, 62.4% in the test with A549/ATCC NSCLC, 86.6% in the test on 786-0 renal and 75.4% with COLO 205 colon.

Take `Cc1ncc([N+](=O)[O-])n1CCOc1ccc(C(=O)/C=C/c2ccc(C(F)(F)F)cc2)cc1`: the growth in the test on NCI-H23 lung is 88%; in the test on NCI-H226 lung, 76.2%; with NCI-H322M lung, 66.4%; with HOP-62 NSCLC, 88.9%; with NCI-H460 lung, 79.5%; in the test with HOP-92 NSCLC it was 67.1%. The growth is 67.1% with NCI-H522 lung, 55.5% in the test on A549/ATCC NSCLC, 63.3% in the test on 786-0 renal and 61.2% with COLO 205 colon.

Consider `COc1cc(CSc2nc3ccc(Cl)cc3c(=O)n2-c2ccccc2)cc(OC)c1OC`, for which the growth with NCI-H23 lung is 79%; in the test with NCI-H226 lung, 89.2%; in the test with NCI-H322M lung, 85.7%; in the test with HOP-62 NSCLC it was 72%; in the test on NCI-H460 lung it was 96.6%; with HOP-92 NSCLC, 89%. In addition, the growth in the test on NCI-H522 lung is 38.5%; with A549/ATCC NSCLC it was 73.9%; in the test with 786-0 renal it was 89.3%; with COLO 205 colon it was 84.5%.

Take `C#Cc1ccc(-n2c(/C=C/c3cc(OC)c(OC)c(OC)c3)nc3ncccc3c2=O)cc1`: the growth is 73.6% in the test with NCI-H23 lung; 56.1% with NCI-H226 lung; 68.3% with NCI-H322M lung; 66.2% in the test with HOP-62 NSCLC; 72.6% in the test with NCI-H460 lung; 6.32% (active) with HOP-92 NSCLC. The growth in the test on NCI-H522 lung was 7.99% (active); in the test on A549/ATCC NSCLC, 44.1%; in the test with 786-0 renal it was 75.9%; in the test on COLO 205 colon, 31.1%.

As to `Cc1ccc(C(=O)O)c(N)c1C`, the growth with NCI-H23 lung is 94.4%; in the test on NCI-H226 lung, 98.6%; with NCI-H322M lung, 96.1%; with HOP-62 NSCLC it was 90.2%; in the test with NCI-H460 lung, 108%; in the test on HOP-92 NSCLC, 98.8%. Further, the growth in the test on NCI-H522 lung was 87.3%; in the test on A549/ATCC NSCLC, 111%; in the test on 786-0 renal, 103%; in the test with COLO 205 colon, 117%.

As for `O=[N+]([O-])c1ccc(Br)o1`, the growth in the test on NCI-H23 lung was 94.4%; with NCI-H226 lung it was 93.1%; with NCI-H322M lung, 103%; in the test with HOP-62 NSCLC, 100%; in the test with NCI-H460 lung, 113%; in the test with HOP-92 NSCLC, 102%. For the same compound, the growth with NCI-H522 lung is 84.4%; with A549/ATCC NSCLC it was 104%; in the test on 786-0 renal, 99.2%; in the test on COLO 205 colon, 105%.

On to `CCOC(=O)c1c(C(F)(F)F)n([O-])c2ccc(OC)cc2[n+]1=O`, for which the growth in the test on NCI-H23 lung is 30.3%; with NCI-H226 lung, 47.4%; in the test with NCI-H322M lung, 58%; with HOP-62 NSCLC it was 17.1%; in the test with NCI-H460 lung it was 18.7%; in the test on HOP-92 NSCLC, -34.7% (active). Besides, the growth in the test on NCI-H522 lung is -25.9% (active); in the test on A549/ATCC NSCLC it was 26.8%; with 786-0 renal, 42.2%; with COLO 205 colon, 31.1%.

The values are drawn from PubChem BioAssay (NCI).
